# Out of some 310,000 compounds screened, about 2,600 (0.84%) were called active. This is one part of a sample in which actives are shown more often than they occur.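 Rule for the calls: active = fluorescence ratio B-score at or below minus 3 SD of library scores, with starting-brightness B-score within 2 SD (cut at about -4.2 in these data); inactive = the rest.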
# Biological target: Inward rectifier potassium channel 2 (Mus musculus) (UniProt P35561)
# Assay: inhibitors of mouse Kir2.1 inward-rectifier potassium channel (AID 1672);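 note: channel flux triggered by added potassium and thallium sulfate stimulus; B-score of peak minus minimum fluorescence over baseline after thallium stimulus; more negative B-score means stronger Kir2.1 block with less thallium influx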
# Settings: HEK293-Kir2.1, FluxOR thallium flux fluorescence; at 10 µM; hits give low values
# Chain of Inward rectifier potassium channel 2 (Mus musculus) (P35561 whole entry, looked up): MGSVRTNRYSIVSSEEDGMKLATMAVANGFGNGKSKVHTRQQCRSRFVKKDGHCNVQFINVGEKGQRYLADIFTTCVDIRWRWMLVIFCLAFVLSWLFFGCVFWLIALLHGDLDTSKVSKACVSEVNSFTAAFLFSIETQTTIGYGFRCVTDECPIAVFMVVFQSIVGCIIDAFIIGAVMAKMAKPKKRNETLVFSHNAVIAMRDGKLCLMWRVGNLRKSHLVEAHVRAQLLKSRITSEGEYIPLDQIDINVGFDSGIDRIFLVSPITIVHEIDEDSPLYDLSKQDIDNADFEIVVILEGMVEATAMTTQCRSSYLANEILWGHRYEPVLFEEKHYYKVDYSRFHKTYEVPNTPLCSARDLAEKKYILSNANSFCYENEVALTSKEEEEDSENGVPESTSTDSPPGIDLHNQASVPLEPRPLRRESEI
row,SMILES,B-score
1,COc1ccc(S(=O)(=O)NCCc2c[nH]c3ccccc23)cc1OC,-1.99 (inactive)
2,COc1cccc(-c2cccc(NC(=O)C3CCN(C4CCC4)CC3)c2)c1,-0.09 (inactive)
3,Cc1nc(N)[nH]c(=O)c1Oc1cccc(C(F)(F)F)c1,0.08 (inactive)
4,CCOC(=O)c1cc(NC(=O)c2cccnc2)ccn1,0.04 (inactive)
5,COc1ccc(-c2nc3ccccc3c(=O)n2CCc2ccc(O)cc2)cc1,0.02 (inactive)
6,CSc1c(SCc2ccccc2)cnn(Cc2ccccc2)c1=O,-5.77 (active)
7,CSc1ccc(CN2C(=O)NC3(CCCCCC3)C2=O)cc1,1.22 (inactive)
8,COc1ccc(NC(=O)C(=O)NCC(c2ccco2)N2CCc3ccccc3C2)cc1 (configuration not stated),1.13 (inactive)
9,COC(=O)c1c(-c2ccsc2)oc2ccc(-c3cc(OC)c(OC)c(OC)c3)cc12,0.77 (inactive)
10,COc1cccc(OCCCN2CCCCCC2)c1,0.91 (inactive)
11,Cc1c(NC(=O)C(C)OC(=O)c2c3c(nc4ccccc24)CCC(C)C3)c(=O)n(-c2ccccc2)n1C (configuration not stated),0.01 (inactive)
12,CC(=O)OC(C(=O)NC1CCCCC1)c1ccccc1 (configuration not stated),-0.67 (inactive)
13,OC(COc1ccc(Br)cc1)CN1CCCC1 (configuration not stated),-0.51 (inactive)
14,Cc1[nH][nH]c(=O)c1C(c1ccc(-c2ccc(Cl)cc2)o1)c1c(C)[nH][nH]c1=O,-9.44 (active)
15,CC12CN(Cc3ccccc3)CC(C)(CN(Cc3ccccc3)C1)C2=NO,-8.19 (active)
16,O=C(Cc1c[nH]c2ccccc12)OCCOC(=O)Cc1c[nH]c2ccccc12,-7.97 (active)
17,CCOc1ccccc1-c1nc(CN2CCC(C(=O)N3CCOCC3)CC2)c(C)o1,0.57 (inactive)
18,COc1cccc(CN(C)CC2CCCN(CCc3ccc(Cl)cc3)C2)c1OC (configuration not stated),-8.2 (active)
19,CCOC(=O)C(C)Sc1nnc(CSc2nc3nc(C)cc(C)n3n2)o1 (configuration not stated),0.45 (inactive)
20,COc1ccccc1NC(=O)C(C)OC(=O)c1ccc(-n2cnnn2)cc1 (configuration not stated),1.19 (inactive)
21,NC(N)=Nc1nc(-c2ccccc2)c2cc(Cl)ccc2n1,-10 (active)
22,O=C(Nc1ccc2nc3n(c(=O)c2c1)CCCC3)c1ccc(Cl)nc1,-0.4 (inactive)
23,CCOC(=O)c1c(C)[nH]c(C(=O)OCC(=O)N2CCCC2=O)c1C,-0.25 (inactive)
24,COc1ccc(-c2nn(-c3ccccc3)cc2/C=C2/SC(=S)N(CCCC(=O)O)C2=O)c(C)c1,0.15 (inactive)
25,COc1ccnc2c1c(=O)n(Cc1cccc(F)c1)c(=O)n2C,0.78 (inactive)
26,Cc1cccc2c1N(CCOc1ccccc1)C(=O)C2=O,-0.18 (inactive)
27,O=C1CC2(CCN(C(=O)COc3ccc(F)cc3)CC2)Oc2ccccc21,-0.48 (inactive)

# From PubChem BioAssay AID1672 (Johns Hopkins Ion Channel Center, 2009)
